Measured values from PMC4336329 (PLoS ONE, 2015).
Screen size: about 310,000 compounds; about 14,000 (4.5%) showed an effect of 50% or more. The effect is printed as a negative number. Only a selection was taken, and strong results are over-represented in it overall.

These compounds were tested against human ether-à-go-go-related gene (hERG) potassium channel (human, UniProt Q12809) (assay: primary screen, population patch clamp on CHO cells stably expressing hERG; higher = less effect of the substance).
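Note: peak tail current of the secondary pulse compared with the same well before compound.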

Sequence of human ether-à-go-go-related gene (hERG) potassium channel (Q12809 whole entry, looked up): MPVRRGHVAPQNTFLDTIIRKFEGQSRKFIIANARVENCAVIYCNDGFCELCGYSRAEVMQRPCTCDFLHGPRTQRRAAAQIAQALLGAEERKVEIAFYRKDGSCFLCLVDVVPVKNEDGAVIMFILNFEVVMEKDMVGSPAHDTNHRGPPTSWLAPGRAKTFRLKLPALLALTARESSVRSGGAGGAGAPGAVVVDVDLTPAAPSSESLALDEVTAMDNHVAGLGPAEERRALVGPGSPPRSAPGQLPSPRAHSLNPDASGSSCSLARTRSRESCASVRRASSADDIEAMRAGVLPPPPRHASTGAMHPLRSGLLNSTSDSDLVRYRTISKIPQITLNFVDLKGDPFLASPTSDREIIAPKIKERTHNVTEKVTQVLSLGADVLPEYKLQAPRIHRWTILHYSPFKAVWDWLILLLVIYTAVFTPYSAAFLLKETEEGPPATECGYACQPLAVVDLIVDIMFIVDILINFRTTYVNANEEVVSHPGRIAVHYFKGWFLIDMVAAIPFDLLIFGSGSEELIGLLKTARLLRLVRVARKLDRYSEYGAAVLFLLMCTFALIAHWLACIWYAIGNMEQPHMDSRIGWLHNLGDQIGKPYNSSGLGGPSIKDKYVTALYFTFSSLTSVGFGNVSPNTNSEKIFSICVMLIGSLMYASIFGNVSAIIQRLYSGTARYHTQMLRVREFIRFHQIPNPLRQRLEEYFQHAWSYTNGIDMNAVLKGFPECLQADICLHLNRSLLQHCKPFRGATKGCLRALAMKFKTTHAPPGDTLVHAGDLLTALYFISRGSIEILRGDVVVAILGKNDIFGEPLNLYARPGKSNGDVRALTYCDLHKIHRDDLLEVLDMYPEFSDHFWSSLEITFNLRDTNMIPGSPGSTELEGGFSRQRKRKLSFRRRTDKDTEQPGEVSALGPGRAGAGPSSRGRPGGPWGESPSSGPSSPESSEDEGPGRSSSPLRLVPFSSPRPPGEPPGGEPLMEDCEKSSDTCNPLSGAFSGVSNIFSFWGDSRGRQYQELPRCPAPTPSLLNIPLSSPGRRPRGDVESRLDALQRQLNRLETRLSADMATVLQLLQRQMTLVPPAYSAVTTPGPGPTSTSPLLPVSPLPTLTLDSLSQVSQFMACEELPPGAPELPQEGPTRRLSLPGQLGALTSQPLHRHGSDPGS

Compound	hERG current change (%, negative = inhibition) at 10uM [%]
Cl.c1ccc2c(c1)oc1c(NCCCN3CCOCC3)ncnc12	-22.4
Cc1cc(C(=O)N2CC=C(c3ccccc3)CC2)c2ccccc2n1	-52.9
O=C(N/N=C/c1cccc(O)c1)c1ccc(COc2cccc3cccnc23)cc1	22.8
O=C(N/C(=C/c1cccc([N+](=O)[O-])c1)C(=O)N1CCOCC1)c1ccccc1Br	-7.05
O=C1CN(c2ccc(Cl)cc2)C2(CCCCC2)S1	4.49
CN1CCN(c2ccc(NS(=O)(=O)c3ccc(Cl)cc3)cn2)CC1	-40.2
O=C(O)CC1SC(=O)NC1=O (stereo not shown)	4.76
COc1ccccc1N1CCN(C(=O)c2sc3nc(-c4ccc(F)cc4)cn3c2C)CC1	-34
COC(=O)Nc1ncc(CN2C(=O)c3ccccc3C2=O)s1	-23
CC(OC(=O)c1ccc(S(=O)(=O)NCc2ccco2)cc1)C(=O)Nc1ccc(Cl)cn1 (stereo not shown)	-39.8
CC(=O)NS(=O)(=O)c1ccc(NC(=O)c2ccc(S(=O)(=O)N3CCCC3)cc2)cc1	-0.257
COC(=O)c1sccc1-n1cccc1C(=O)C(=O)N1CCOCC1	-78.3
O=C(CCc1nnc2n(Cc3ccc(Cl)cc3)c(=O)c3ccccc3n12)NCCN1CCCC1	-75.8
COc1ccc(S(=O)(=O)O/N=C2\CCSc3ccc(C)cc32)cc1	3.61
C=CCNC(=O)c1cc2c(=O)n3cc(C)ccc3nc2nc1NCC1CCCO1 (stereo not shown)	-73
C/C=C(\C)C(=O)NCCN1C2=NC[C@H](C(C)C)N2C[C@@H]1Cc1ccc(OC)cc1	-86.6
COc1nc2ccccc2nc1N1CCN(c2ccc(F)cc2)CC1	17.5
CC(=O)CCc1ccc(OCC(O)CNCCOc2ccc(C)cc2)cc1 (stereo not shown)	-55.9
CCC1(CC)NC(=O)N(CC(=O)N2CCN(S(=O)(=O)c3cccc(F)c3)CC2)C1=O	7.12
COCc1c(C(=O)N2CCN(Cc3ccc4c(c3)OCO4)CC2)oc2ccccc12	-40.8
Nc1nonc1-n1nnc(C(=O)N/N=C/c2ccccc2)c1CSc1ccc(Cl)cc1	-23.6
CCCn1cnc2cc(NCc3cccs3)ccc21	-10.9
CCCCN1C=C(C(=O)OC)C(c2ccccc2C(F)(F)F)C(C(=O)OC)=C1	-1.84
O=C(NCCN1CCOCC1)c1ccc(Cl)cc1	16
Cc1ccc(-c2nn(Cc3ccccc3)cc2C=O)cc1C	-13.9
O=C(c1ccc(F)cc1)C1CCN(C(=S)Nc2ccccc2Cl)CC1	0.35
Cc1ccc(-c2csc(NC(=O)c3c(C)noc3C)n2)cc1	-31.7

Compound	hERG current change (%, negative = inhibition) at 10uM [%]
O=C(O)c1cc2c(cn1)[nH]c1ccccc12	10.9
CC1(C)Cc2nc(-c3ccccc3)nc(SCC(O)CO)c2CO1 (stereo not shown)	-15.8
COC(=O)c1ccc(N2CCOCC2)c(NC(=O)c2ccco2)c1	1.95
Cc1cc(NC(=O)CSc2nc3c(sc4ccccc43)c(=O)n2CCCN2CCOCC2)n[nH]1	2
COc1ccc(C(=O)NC(=S)NCc2cccnc2)cc1[N+](=O)[O-]	-12.3
CCOC(=O)Cc1csc(NS(=O)(=O)Cc2ccccc2)n1	3.54
Br.CC(C)(C)c1ccc(C2=CSC3=NCCN23)cc1	-55.8
COc1ccc(-n2cc(CNCc3cccnc3)c(-c3cccc(F)c3)n2)cc1	-47.7
Cc1cc(NC(=O)COC(=O)c2n[nH]c3ccccc23)no1	8.9
CCC1CCCCN1c1cc(C)nc2cc(-c3cccc(C)c3)nn12 (stereo not shown)	-1.65
COc1cc(NC(=O)Cc2cccs2)c(C(=O)O)cc1OC	21.7
CCn1ncc(CN2CCCC(C(=O)Nc3cccc(-c4cc5ccccc5[nH]4)c3)C2)c1C (stereo not shown)	-56.7
COc1ccccc1CCNC(=O)/C(=C/c1cccnc1)NC(=O)c1ccccc1	-33.9
Cc1ccc(CNC(=O)CCCn2nc(C)c3c(C)n(-c4ccccc4)nc3c2=O)cc1	5.48
COc1ccc(-n2c(/C=C/c3ccc(O)c(O)c3)nc3ccccc3c2=O)cc1	10.6
CCC(=O)C1CCCN(C(=O)CCc2nnc(-c3ccc4c(c3)OCO4)o2)C1 (stereo not shown)	-8.82
CCOC(=O)c1cc2[nH]c3ccccc3c2[n+](-c2ccc([N+](=O)[O-])cc2)c1C.[Cl-]	-77.8
COC(=O)c1ccccc1NC(=O)CN1CCC(NC(=O)c2ccc(C)cc2)CC1	8.67
O=C(CSc1nnnn1-c1ccccc1)Nc1ccc(Cl)cn1	2.66
O=C(NCCCN1CCOCC1)c1ccc(Sc2ccccc2Cl)c([N+](=O)[O-])c1	-22.7
CC(=O)c1cccc(N(CC(=O)Nc2ccc(S(=O)(=O)N3CCOCC3)cc2)S(C)(=O)=O)c1	8.48
C=CCn1c(Cc2cccs2)nnc1SCC(=O)NCc1ccco1	-1.47
Cn1c(N)c(C(=O)COC(=O)c2ccc(Cl)c(S(=O)(=O)N3CCCC3)c2)c(=O)n(C)c1=O	-43.9
COc1ccccc1N(CC(=O)NC1CCCC1)S(=O)(=O)c1ccc(C)cc1	-5.82
CC1=C(C)CC(C(=O)Nc2cccc(Cl)c2)C(C(=O)O)C1 (stereo not shown)	9.8
CN(CC(=O)Nc1ccc(F)c(F)c1F)C(=O)CC1OC(=O)c2ccccc21 (stereo not shown)	-27.6
COc1ccc(N(C(C)C(=O)N/N=C/c2ccc(OC(C)C)cc2)S(C)(=O)=O)cc1 (stereo not shown)	-52.4

Compound	hERG current change (%, negative = inhibition) at 10uM [%]
FC(F)Sc1ccc(-n2c(-c3ccc(Cl)cc3)c[n+]3c2CCC3)cc1.[Br-]	-92.6
CC1(C)NC(=O)N(CC(O)COc2ccccc2C(=O)Nc2ccccc2)C1=O (stereo not shown)	-6.2
O=C(Nc1nnc(C2CC2)o1)c1ccc(S(=O)(=O)N2CCCc3ccccc32)cc1	-19.3
CC(C)(C)NS(=O)(=O)c1cccc(S(=O)(=O)c2cccc(S(=O)(=O)NC(C)(C)C)c2)c1	-35.3
COc1cc2c(cc1OC)CN(Cc1ccc(OC)c(C)c1OC)CC2	-43.6
Cc1ccccc1OCC(=O)N/N=C/c1c(C)nn(-c2ccccc2)c1Cl	1.74
CCOc1cc(CN2CCC(n3nccc3NC(=O)C3CC3)CC2)ccc1O	-22
CCN(CC)CCN(C(=O)c1cccc([N+](=O)[O-])c1)c1nc2ccc(OC)cc2s1.Cl	-39.1
O=C(CCNC(=O)c1ccco1)Nc1ccccc1OC(F)F	10.4
COc1ccc(NC(=O)CSCC(=O)N2CCN(C(=O)c3ccco3)CC2)cc1	-55.1
Cc1cccc(C(=O)N2N=C(c3ccc(NS(C)(=O)=O)cc3)CC2c2cccs2)c1 (stereo not shown)	-8.44
CN(C)C(=O)[C@@H]1C[C@H]1[C@@H](NC(=O)OCc1ccccc1)c1ccccc1	-64.2
NC(=O)CC(NC(=O)Cc1ccc(Br)cc1)c1ccc(NCc2ccc(F)c(F)c2)c([N+](=O)[O-])c1 (stereo not shown)	-1.71
COCCN=c1scc(-c2cccs2)n1/N=C/c1ccc(O)c(O)c1O	6.24
CCOCCCNC(=O)CN1N=C(c2ccc(C)cc2)CCC1=O	-73.9
CN(C)c1nc2c(c(=O)[nH]c(=O)n2C)n1CCCc1ccccc1	-19.1
O=C(CSc1ncnc2c1cnn2-c1cccc(Cl)c1)NCC1CCCO1 (stereo not shown)	7.88
Cl.O=C(CN1CCCCCC1)Nc1ccc(Oc2ccccc2)cc1	-78.6
O=C(COc1ccccc1)N1CCN(S(=O)(=O)c2cccs2)CC1	-31
COCCn1c(C(C)C)nc2ccccc21	4.45
COc1ccc(N2CC(C(=O)N/N=C/c3ccc([N+](=O)[O-])cc3)CC2=O)cc1 (stereo not shown)	-59.5
COc1ccc(-n2c(-c3ccc(Br)cc3)c[n+]3c2CCCCC3)cc1.[Br-]	-80.3
COc1ccc(N(C(=O)c2csnn2)C(C(=O)NC2CCCC2)c2ccccc2)cc1 (stereo not shown)	-9.35
Cn1c(=O)c2c(-c3ccccc3)n(CCCN3CCOCC3)cc2n(C)c1=O	16.1
Cc1ccc2[nH]c(=O)c(CN(CCO)C(=O)N(C)C)cc2c1	5.5
